Among the data in PubChem BioAssay (EPA / NIEHS) are outcome and AC50 values, retold here.

Values joined by “and” are separate entries in the source; they are usually repeats but may differ in a detail not shown here. Equal entries are not always repeated. More than one record can exist for a structure, and the calls need not agree. Active and inactive are the calls of the source. How the source made its calls: active means hit-call score of the fitted dose curve at least 0.9, where 1 is the maximum; inactive means score below 0.9.

Read-out in assay [1]: Transforming growth factor beta 1 (TGFb1), TGFB1 (gene 7040)
In words: BSK_KF3CT_TGFb1: BioMAP Diversity Plus: KF3CT Assay for Transforming growth factor beta 1 (TGFb1) Biomarker Activity (AID 2283072). To be noted: primary human keratinocytes with fibroblasts; actives raise or lower the signal. Summed up: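 KF3CT co-culture (keratinocytes + fibroblasts), 24 h exposure → TGF-b1 ELISA → bidirectional fit, DMSO = baseline. Parallel SRB total-protein staining (0.1% SRB, 10% TCA fixation, 560 nm) for cytotoxicity.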

Read-out in assay [2]: C-C motif chemokine 2 (Homo sapiens) (UniProt P13500)
In words: BSK_KF3CT_MCP1: BioMAP Diversity Plus: KF3CT Assay for Monocyte Chemoattractant Protein 1 (MCP1/CCL2) Biomarker Activity (AID 2283073). To be noted: primary human keratinocytes with fibroblasts; actives raise or lower the signal. Put shortly:
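KF3CT skin co-culture (keratinocytes/foreskin fibroblasts), 24 h post-dose; MCP-1 by ELISA; gain/loss of signal fit bidirectionally vs DMSO baseline.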

Read-out in assay [3]: Matrix Metallopeptidase 9 (MMP9), MMP9 (gene 4318)
In words: BSK_KF3CT_MMP9: BioMAP Diversity Plus: KF3CT Assay for Matrix Metallopeptidase 9 (MMP9) Biomarker Activity (AID 2283074).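 On AC50: MMP9 protein level quantified by ELISA in the co-culture.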 To be noted: primary human keratinocytes with fibroblasts; actives raise or lower the signal. Summed up: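 Values come from bidirectional fitting relative to DMSO of MMP-9 levels, which were measured by ELISA. Measurements were taken 24 h after chemical dosing of a keratinocyte and foreskin fibroblast co-culture.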

Read-out in assay [4]: urokinase plasminogen activator (uPA), PLAU (gene 5328)
In words: BSK_KF3CT_uPA: BioMAP Diversity Plus: KF3CT Assay for urokinase plasminogen activator (uPA) Biomarker Activity (AID 2283075). To be noted: primary human keratinocytes with fibroblasts; actives raise or lower the signal. Put shortly:
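Values derive from bidirectional fitting against DMSO controls. Keratinocyte/foreskin fibroblast co-cultures received chemical; 24 h later uPA was detected by ELISA, with SRB total-protein staining in parallel wells for overt cytotoxicity.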

Read-out in a further assay: CD40, CD40 (gene 958)
As to the kind of experiment: BSK_LPS_CD40: BioMAP Diversity Plus: LPS Assay for CD40 Biomarker Activity (AID 2283076). To be noted: primary human HUVEC with PBMC; actives raise or lower the signal. Summed up: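 ELISA readout of CD40 in HUVEC/PBMC co-culture (BSK_LPS system), 24 h post-dosing; bidirectional curve fit, DMSO baseline; parallel SRB total-protein staining for cytotoxicity.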

Read-out in assay [5]: E-selectin (Homo sapiens) (UniProt P16581)
In words: BSK_LPS_Eselectin: BioMAP Diversity Plus: LPS Assay for Eselectin Biomarker Activity (AID 2283077). To be noted: primary human HUVEC with PBMC; actives raise or lower the signal. Summed up:
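ELISA readout of E-selectin, 24 h post-dose, HUVEC + PBMC co-culture (LPS system). Gain or loss of signal vs DMSO baseline, bidirectional fit.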

Read-out in assay [6]: Interleukin-8 (IL8), CXCL8 (gene 3576)
In words: BSK_LPS_IL8: BioMAP Diversity Plus: LPS Assay for Interleukin-8 (IL8) Biomarker Activity (AID 2283078). To be noted: primary human HUVEC with PBMC; actives raise or lower the signal. Put shortly: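 HUVEC + PBMC co-culture, LPS-activated; test chemicals dosed, IL-8 read by ELISA at 24 h. Bidirectional curve fit vs DMSO baseline (gain or loss of signal).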

Read-out in assay [7]: Interleukin-1 alpha (IL1a), IL1A (gene 3552)
In words: BSK_LPS_IL1a: BioMAP Diversity Plus: LPS Assay for Interleukin-1 alpha (IL1a) Biomarker Activity (AID 2283080). To be noted: primary human HUVEC with PBMC; actives raise or lower the signal. Put shortly: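 HUVEC/PBMC co-culture, LPS system; 24 h after dosing; IL-1a by ELISA; gain or loss of signal fitted bidirectionally vs DMSO baseline.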

Read-out in assay [8]: Monocyte Chemoattractant Protein-1 (MCP1), CCL2 (gene 6347)
As to the kind of experiment: BSK_LPS_MCP1: BioMAP Diversity Plus: LPS Assay for Monocyte Chemoattractant Protein-1 (MCP1) Biomarker Activity (AID 2283081).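 On AC50: secreted MCP-1 protein quantified by ELISA in culture supernatant.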 As to conditions: primary human HUVEC with PBMC; actives raise or lower the signal. Put shortly: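 ELISA read-out of MCP-1 after 24 h chemical dosing of a human umbilical vein endothelial cell/peripheral blood mononuclear cell co-culture stimulated with LPS. Gain or loss of signal fitted relative to DMSO controls.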

A short description of assay [9]: BSK_LPS_SRB: Viability Assessment in the BioMAP Diversity Plus: LPS Assay (AID 2283079).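 Further: total protein by sulforhodamine B absorbance as a cytotoxicity measure; measured one day after compound addition; fitted in both directions against DMSO so loss or gain of signal counts.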 To be noted: primary human HUVEC with PBMC. Summed up: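 HUVEC + PBMC co-culture, LPS-stimulated; compound 24 h. 10% TCA fix, 0.1% SRB stain, A560. Bidirectional fit vs DMSO.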

E-selectin (Homo sapiens), sequence (P16581 whole entry, looked up): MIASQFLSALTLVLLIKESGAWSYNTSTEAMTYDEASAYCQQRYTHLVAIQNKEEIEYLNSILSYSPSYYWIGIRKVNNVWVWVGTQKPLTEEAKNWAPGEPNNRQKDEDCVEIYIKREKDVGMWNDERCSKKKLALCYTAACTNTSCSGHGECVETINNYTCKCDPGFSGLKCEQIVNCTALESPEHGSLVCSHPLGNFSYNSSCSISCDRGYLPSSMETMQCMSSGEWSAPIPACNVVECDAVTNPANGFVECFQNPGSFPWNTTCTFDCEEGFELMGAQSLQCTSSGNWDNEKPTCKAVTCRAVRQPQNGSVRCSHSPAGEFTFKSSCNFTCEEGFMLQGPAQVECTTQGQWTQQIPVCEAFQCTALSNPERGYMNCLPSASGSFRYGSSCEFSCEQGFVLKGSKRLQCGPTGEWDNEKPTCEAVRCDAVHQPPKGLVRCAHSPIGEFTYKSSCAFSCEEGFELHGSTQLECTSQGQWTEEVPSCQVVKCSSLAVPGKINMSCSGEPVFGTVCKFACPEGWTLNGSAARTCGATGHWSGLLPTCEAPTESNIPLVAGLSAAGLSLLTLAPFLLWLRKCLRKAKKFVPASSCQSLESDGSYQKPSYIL

The term AC50 denotes the concentration giving half of the maximal activity seen. Take `CCOCN(C(=O)CCl)c1c(C)cccc1CC`: the outcome in assay [1], in [2], in assay [4], in assay [6] and in assay [7] was inactive. Also, the AC50 in [3] was 12.7 µM (active); with CD40, CD40 (gene 958), 14.8 µM (active); in assay [5] it was 28.5 µM (active); in [8], 31.2 µM (active).

For the compound `O=C(O)C(F)(F)C(F)(F)C(F)(F)C(F)(F)C(F)(F)C(F)(F)C(F)(F)F`, the outcome in assay [1] is “inactive”; in assay [2] it was “inactive”; in [3], “inactive”; in assay [4] it was “inactive”; in the assay with CD40, CD40 (gene 958), “inactive”; in assay [5], “inactive”. The outcome in assay [6], in assay [9], in assay [7] and in assay [8] was inactive. Moreover, the AC50 in the assay with CD40, CD40 (gene 958) is 23.1 µM (active); in [5] it was 16.1 µM (active); in [6] it was 30 µM (active) and 13.3 µM (active).

Turning to `O=[N+]([O-])c1c(Cl)c(Cl)c(Cl)c(Cl)c1Cl`, the outcome in assay [1], in assay [2], in assay [6], in assay [9], in assay [7] and in [8] was inactive. The AC50 in [3] is 15.7 µM (active); in assay [4] it was 31 µM (active); with CD40, CD40 (gene 958), 17.9 µM (active); in assay [5] it was 31.1 µM (active).

For the compound `CC(C)N(C(=O)COc1nnc(C(F)(F)F)s1)c1ccc(F)cc1`, the outcome is “inactive” in [1]; “inactive” in [2]; “inactive” in assay [3]; “inactive” in assay [4]; “inactive” in the assay with CD40, CD40 (gene 958); “inactive” in [5]. The outcome in assay [6], in assay [9], in assay [7] and in assay [8] was inactive.

`CCc1ccc(C(=O)NN(C(=O)c2cc(C)cc(C)c2)C(C)(C)C)cc1`: the outcome in assay [1] is “inactive”; in assay [2], “inactive”; in assay [3] it was “inactive”; in assay [4], “inactive”; with CD40, CD40 (gene 958) it was “inactive”; in assay [5], “inactive”. Further, the outcome in assay [6], in [9], in [7] and in [8] was inactive.

With `COP(=S)(OC)Oc1ccc([N+](=O)[O-])cc1`, the result in assay [1], in assay [2], in assay [3], in assay [4], in assay [5] and in assay [6] was inactive. The outcome in assay [7] and in [8] was inactive. In addition, the AC50 with CD40, CD40 (gene 958) was 20 µM (active).

`C#CCN1C(=O)COc2cc(F)c(N3C(=O)C4=C(CCCC4)C3=O)cc21`: the outcome in assay [1] was “inactive”; in assay [2] it was “inactive”; in assay [3] it was “inactive”; in assay [4] it was “inactive”; with CD40, CD40 (gene 958) it was “inactive”; in [5], “inactive”. Further, the result in assay [6], in assay [9], in assay [7] and in assay [8] was inactive.

In the case of `CCC(C)(NC(=O)c1cc(Cl)c(C)c(Cl)c1)C(=O)CCl` (configuration not stated), the AC50 was 20 µM (active) in assay [1]; 15.9 µM (active) in [2]; 7.45 µM (active) in [3]; 35.5 µM (active) in assay [4]; 3.52 µM (active) with CD40, CD40 (gene 958); 10.1 µM (active) in [5]. Further, the AC50 in [6] is 12.2 µM (active); in [7], 15.9 µM (active); in assay [8], 12.2 µM (active).

Consider `COc1cc(OC)nc(NC(=O)NS(=O)(=O)c2cc(NC=O)ccc2C(=O)N(C)C)n1`, for which the outcome in assay [1] is “inactive”; in [2], “inactive”; in [3], “inactive”; in assay [4], “inactive”; with CD40, CD40 (gene 958), “inactive”; in [5], “inactive”. In addition, the result in assay [6], in [7] and in [8] was inactive.

`Clc1ccccc1-c1nnc(-c2ccccc2Cl)nn1`: the outcome in [1] was “inactive”; in [2], “inactive”; in [3], “inactive”; in assay [4], “inactive”; in the assay with CD40, CD40 (gene 958), “inactive”; in assay [5] it was “inactive”. The result in assay [6], in assay [7] and in assay [8] was inactive.

As for `O=C1c2ccccc2C(=O)N1SC(Cl)(Cl)Cl`, the outcome in assay [1] is “inactive”; in assay [2], “inactive”; in assay [3], “inactive”; in [4], “inactive”; in the assay with CD40, CD40 (gene 958), “inactive”; in assay [5] it was “inactive”. Also, the outcome in assay [6], in [7] and in assay [8] was inactive.

Turning to `C[C@H]1[C@H](c2ccc(Cl)cc2)SC(=O)N1C(=O)NC1CCCCC1`, the outcome in assay [1] is “inactive”; in assay [2], “inactive”; in assay [4], “inactive”; with CD40, CD40 (gene 958), “inactive”; in assay [5], “inactive”; in [6] it was “inactive”. The AC50 is 9.22 µM (active) in [3], 10.9 µM (active) in [9], 26.4 µM (active) in assay [7] and 20.1 µM (active) in [8].
